This passage reports binding signal results from paper PMC5700166.

Test in all cases: protein-binding microarray (PBM); PBM: ~300 nM protein, 6 mM HEPES pH 7.8, 80 mM KCl, 0.5 mM EDTA, 0.5 mM EGTA, 6% glycerol, 35 ng/ul poly-dIdC, 1% milk, 1 h, room temperature; Ap Aiptasia and Nv Nematostella (sea anemones) / Co Capsaspora / Aq Amphimedon (sponge) / Dm Drosophila / Hu human; RHD is the Rel homology domain; high values mean tight binding
Common to all, as to conditions: dsDNA, one strand shown

In experiment [1] the target is T1, GST-Nv-NF-kB (Cys allele) (Nematostella vectensis, UniProt E5G601 2-411).
T1 sequence: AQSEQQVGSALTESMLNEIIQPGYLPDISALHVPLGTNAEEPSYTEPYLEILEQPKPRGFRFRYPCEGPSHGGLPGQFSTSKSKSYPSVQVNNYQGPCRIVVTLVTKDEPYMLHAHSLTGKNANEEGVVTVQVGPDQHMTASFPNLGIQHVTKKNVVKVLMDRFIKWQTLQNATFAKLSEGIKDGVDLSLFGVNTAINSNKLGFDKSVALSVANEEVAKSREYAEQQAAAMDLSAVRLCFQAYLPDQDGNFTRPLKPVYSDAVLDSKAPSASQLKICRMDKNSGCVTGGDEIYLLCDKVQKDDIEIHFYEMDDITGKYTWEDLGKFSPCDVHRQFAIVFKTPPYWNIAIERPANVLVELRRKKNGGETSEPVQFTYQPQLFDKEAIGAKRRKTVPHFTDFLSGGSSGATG

The target of the next experiment is T2, GST-Dm-Relish (Drosophila melanogaster, UniProt Q94527 99-473).
T2 sequence: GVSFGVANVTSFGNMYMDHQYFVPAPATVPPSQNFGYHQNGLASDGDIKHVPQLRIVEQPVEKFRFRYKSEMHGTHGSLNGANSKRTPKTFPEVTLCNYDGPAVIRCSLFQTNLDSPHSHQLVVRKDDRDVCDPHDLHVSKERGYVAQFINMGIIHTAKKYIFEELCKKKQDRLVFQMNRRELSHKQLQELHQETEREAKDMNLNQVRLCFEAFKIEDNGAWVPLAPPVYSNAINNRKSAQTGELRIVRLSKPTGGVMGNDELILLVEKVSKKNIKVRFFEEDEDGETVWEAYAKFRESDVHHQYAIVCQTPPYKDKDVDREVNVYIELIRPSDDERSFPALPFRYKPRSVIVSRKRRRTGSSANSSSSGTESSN

The target of the next experiment is T3, GST-Aq-NF-kB (Amphimedon queenslandica, UniProt A9Y5G7 2-389).
T3 sequence: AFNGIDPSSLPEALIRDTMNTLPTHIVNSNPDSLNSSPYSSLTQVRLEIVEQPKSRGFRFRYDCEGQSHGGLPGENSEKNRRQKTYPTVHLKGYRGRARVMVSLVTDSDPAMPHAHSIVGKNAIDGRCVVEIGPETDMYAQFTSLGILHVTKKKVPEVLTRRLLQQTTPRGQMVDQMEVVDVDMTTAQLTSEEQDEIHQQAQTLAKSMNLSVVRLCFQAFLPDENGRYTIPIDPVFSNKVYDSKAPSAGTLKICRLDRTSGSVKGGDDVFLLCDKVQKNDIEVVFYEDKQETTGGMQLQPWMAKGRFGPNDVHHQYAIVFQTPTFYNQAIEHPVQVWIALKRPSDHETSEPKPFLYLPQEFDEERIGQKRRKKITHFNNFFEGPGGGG

A further experiment addresses T4, GST-Co-NF-kB (Capsaspora owczarzaki, UniProt F1ARL5 200-546).
T4 sequence: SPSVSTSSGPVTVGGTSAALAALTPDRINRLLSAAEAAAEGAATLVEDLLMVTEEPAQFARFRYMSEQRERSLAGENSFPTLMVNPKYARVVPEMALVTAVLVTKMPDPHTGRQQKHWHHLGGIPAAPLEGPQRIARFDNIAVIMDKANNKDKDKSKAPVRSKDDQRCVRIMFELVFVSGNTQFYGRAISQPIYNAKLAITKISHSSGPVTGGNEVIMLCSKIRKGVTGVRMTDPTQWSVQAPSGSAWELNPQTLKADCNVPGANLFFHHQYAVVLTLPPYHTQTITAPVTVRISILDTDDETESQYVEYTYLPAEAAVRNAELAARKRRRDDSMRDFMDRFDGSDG

With “CCGATTAACATCAAGGAAAAACCTGATGTTAATCGGGTCTTGATTCGCTTGACGCTGCTG”, the binding signal was 1.07 z-score in experiment [1], 2.61 z-score in the experiment with GST-Dm-Relish and 3.09 z-score in the experiment with GST-Aq-NF-kB.
Take “CCGATTAACATCAAAATATTCCGTGATGTTAATCGGGTCTTGATTCGCTTGACGCTGCTG”: the binding signal in the experiment with GST-Co-NF-kB worked out at 1.07 z-score; with GST-Aq-NF-kB it was 1.1 z-score.
“CCGATTAACATCACAAATGGGAATGATGTTAATCGGGTCTTGATTCGCTTGACGCTGCTG”: the binding signal in experiment [1] stood at 1.95 z-score; with GST-Co-NF-kB it was 1.92 z-score; in the experiment with GST-Dm-Relish, 1.56 z-score; in the experiment with GST-Aq-NF-kB, 2.36 z-score.
As to “CCGATTAACATCACGTAAGGGATTGATGTTAATCGGGTCTTGATTCGCTTGACGCTGCTG”, the values for the binding signal (in experiment [1]; with GST-Aq-NF-kB) were 1.34 z-score and 2.43 z-score, respectively.
Regarding “CCGATTAACATCAACTTTGGGAATGATGTTAATCGGGTCTTGATTCGCTTGACGCTGCTG”, the values for the binding signal (in experiment [1]; with GST-Co-NF-kB; in the experiment with GST-Aq-NF-kB) were 1.04 z-score, 1.7 z-score and 1.56 z-score, respectively.
In the same order, the values of “CCGATTAACATCACATGTGGGAATGATGTTAATCGGGTCTTGATTCGCTTGACGCTGCTG” are 1.34 z-score, 2.62 z-score and 2.05 z-score.
For “CCGATTAACATCAAGGAAAGTCCTGATGTTAATCGGGTCTTGATTCGCTTGACGCTGCTG”, the results for the binding signal in the experiment with GST-Dm-Relish and with GST-Aq-NF-kB were 3.16 z-score and 4.65 z-score, respectively.
In the same order, the values of “CCGATTAACATCAGAGGAATTCCTGATGTTAATCGGGTCTTGATTCGCTTGACGCTGCTG” are 2.63 z-score and 2.12 z-score.
For “CCGATTAACATCAGGAAAAACCATGATGTTAATCGGGTCTTGATTCGCTTGACGCTGCTG”, the values for the binding signal in the experiment with GST-Dm-Relish and with GST-Aq-NF-kB were 2.39 z-score and 2.94 z-score, respectively.
As for “CCGATTAACATCAGGAATCTCCATGATGTTAATCGGGTCTTGATTCGCTTGACGCTGCTG”, the binding signal came out at 1.01 z-score in the experiment with GST-Dm-Relish and 1.6 z-score with GST-Aq-NF-kB.
In the case of “CCGATTAACATCACGGAATTTTCTGATGTTAATCGGGTCTTGATTCGCTTGACGCTGCTG”, the binding signal with GST-Dm-Relish was determined as 1.06 z-score; with GST-Aq-NF-kB it was 2.35 z-score.
On to “CCGATTAACATCAAAAAAAATCCTGATGTTAATCGGGTCTTGATTCGCTTGACGCTGCTG”, for which the binding signal with GST-Dm-Relish amounted to 3.09 z-score; with GST-Aq-NF-kB, 2.68 z-score.
Consider “CCGATTAACATCAAAAATTCCTATGATGTTAATCGGGTCTTGATTCGCTTGACGCTGCTG”, for which the binding signal in the experiment with GST-Dm-Relish stood at 1.74 z-score; with GST-Aq-NF-kB it was 1.2 z-score.
Turning to “CCGATTAACATCACGGAATTGCCTGATGTTAATCGGGTCTTGATTCGCTTGACGCTGCTG”, the binding signal with GST-Dm-Relish stood at 1.01 z-score; in the experiment with GST-Aq-NF-kB, 1.14 z-score.
Take “CCGATTAACATCAGGAAATTTTATGATGTTAATCGGGTCTTGATTCGCTTGACGCTGCTG”: the binding signal with GST-Dm-Relish turned out to be 1.46 z-score; with GST-Aq-NF-kB it was 1.85 z-score.
In the same order, the values of “CCGATTAACATCACGGACTTTCCTGATGTTAATCGGGTCTTGATTCGCTTGACGCTGCTG” are 2.95 z-score and 5.31 z-score.
Regarding “CCGATTAACATCAGGAAACTCCATGATGTTAATCGGGTCTTGATTCGCTTGACGCTGCTG”, the binding signal with GST-Dm-Relish was found to be 1.62 z-score; in the experiment with GST-Aq-NF-kB, 2.15 z-score.
On to “CCGATTAACATCAGAAAATTCCATGATGTTAATCGGGTCTTGATTCGCTTGACGCTGCTG”, for which the binding signal in the experiment with GST-Dm-Relish was determined as 1.53 z-score; with GST-Aq-NF-kB, 1.51 z-score.
As for “CCGATTAACATCAGGTATTTCCATGATGTTAATCGGGTCTTGATTCGCTTGACGCTGCTG”, the binding signal with GST-Dm-Relish is 2.79 z-score; with GST-Aq-NF-kB, 3.5 z-score.
As for “CCGATTAACATCAGGTAACTACCTGATGTTAATCGGGTCTTGATTCGCTTGACGCTGCTG”, the binding signal with GST-Dm-Relish came out at 3.08 z-score; with GST-Aq-NF-kB, 3.17 z-score.
In the case of “CCGATTAACATCACTGGAATTCCTGATGTTAATCGGGTCTTGATTCGCTTGACGCTGCTG”, the binding signal in the experiment with GST-Dm-Relish came out at 2.95 z-score; with GST-Aq-NF-kB, 1.7 z-score.
In the case of “CCGATTAACATCAACGGAAATCCTGATGTTAATCGGGTCTTGATTCGCTTGACGCTGCTG”, the binding signal with GST-Dm-Relish was found to be 1.24 z-score; in the experiment with GST-Aq-NF-kB, 1.17 z-score.
As to “CCGATTAACATCACCGGATTTCCTGATGTTAATCGGGTCTTGATTCGCTTGACGCTGCTG”, the binding signal came out at 1.86 z-score with GST-Dm-Relish and 1.54 z-score in the experiment with GST-Aq-NF-kB.
For “CCGATTAACATCAGGATTTTTTATGATGTTAATCGGGTCTTGATTCGCTTGACGCTGCTG”, the binding signal in the experiment with GST-Dm-Relish worked out at 2.63 z-score; with GST-Aq-NF-kB it was 1.59 z-score.
As to “CCGATTAACATCAACGGAATTCCTGATGTTAATCGGGTCTTGATTCGCTTGACGCTGCTG”, the binding signal with GST-Dm-Relish is 2.11 z-score; with GST-Aq-NF-kB it was 1.66 z-score.
In the case of “CCGATTAACATCAGGAAAAGTACTGATGTTAATCGGGTCTTGATTCGCTTGACGCTGCTG”, the binding signal with GST-Dm-Relish turned out to be 4.26 z-score; with GST-Aq-NF-kB, 1.14 z-score.
Consider “CCGATTAACATCAAGTACTTTCCTGATGTTAATCGGGTCTTGATTCGCTTGACGCTGCTG”, for which the binding signal with GST-Dm-Relish was 5.26 z-score; with GST-Aq-NF-kB, 1.81 z-score.
In the same order, the values of “CCGATTAACATCAAAAAATTCCATGATGTTAATCGGGTCTTGATTCGCTTGACGCTGCTG” are 2.59 z-score and 1.71 z-score.
Turning to “CCGATTAACATCACGTGGTTTCCTGATGTTAATCGGGTCTTGATTCGCTTGACGCTGCTG”, the binding signal with GST-Dm-Relish worked out at 3.67 z-score; in the experiment with GST-Aq-NF-kB, 1.63 z-score.
For the sequence “CCGATTAACATCAAAAATTCCACTGATGTTAATCGGGTCTTGATTCGCTTGACGCTGCTG”, the binding signal was 2.3 z-score with GST-Dm-Relish and 1.44 z-score with GST-Aq-NF-kB.
Regarding “CCGATTAACATCAGGAAAGACCATGATGTTAATCGGGTCTTGATTCGCTTGACGCTGCTG”, the figures for the binding signal with GST-Dm-Relish and in the experiment with GST-Aq-NF-kB were 1.35 z-score and 1.49 z-score, respectively.
Consider “CCGATTAACATCAAAGGAATTCCTGATGTTAATCGGGTCTTGATTCGCTTGACGCTGCTG”, for which the binding signal worked out at 3.78 z-score with GST-Dm-Relish and 2.38 z-score with GST-Aq-NF-kB.
Turning to “CCGATTAACATCACGTAATTTCCTGATGTTAATCGGGTCTTGATTCGCTTGACGCTGCTG”, the binding signal in the experiment with GST-Dm-Relish was 1.85 z-score; in the experiment with GST-Aq-NF-kB, 1.14 z-score.
For the sequence “CCGATTAACATCAAAAAAACTCCTGATGTTAATCGGGTCTTGATTCGCTTGACGCTGCTG”, the binding signal in the experiment with GST-Dm-Relish turned out to be 3.63 z-score; in the experiment with GST-Aq-NF-kB it was 1.83 z-score.
As to “CCGATTAACATCAGGATTTTCCATGATGTTAATCGGGTCTTGATTCGCTTGACGCTGCTG”, the binding signal with GST-Dm-Relish worked out at 1.28 z-score; with GST-Aq-NF-kB, 2.57 z-score.
